For orientation: residual activity means the signal under treatment as a percentage of the control signal.

The text below walks through data of ChEMBL document CHEMBL2218924, “A broad activity screen in support of a chemogenomic map for kinase signalling research and drug discovery” (Biochem J, 2013).

For test [1], the target named is T1, Ephrin type-B receptor 1 (Homo sapiens) (UniProt P54762).
T1 sequence (whole entry): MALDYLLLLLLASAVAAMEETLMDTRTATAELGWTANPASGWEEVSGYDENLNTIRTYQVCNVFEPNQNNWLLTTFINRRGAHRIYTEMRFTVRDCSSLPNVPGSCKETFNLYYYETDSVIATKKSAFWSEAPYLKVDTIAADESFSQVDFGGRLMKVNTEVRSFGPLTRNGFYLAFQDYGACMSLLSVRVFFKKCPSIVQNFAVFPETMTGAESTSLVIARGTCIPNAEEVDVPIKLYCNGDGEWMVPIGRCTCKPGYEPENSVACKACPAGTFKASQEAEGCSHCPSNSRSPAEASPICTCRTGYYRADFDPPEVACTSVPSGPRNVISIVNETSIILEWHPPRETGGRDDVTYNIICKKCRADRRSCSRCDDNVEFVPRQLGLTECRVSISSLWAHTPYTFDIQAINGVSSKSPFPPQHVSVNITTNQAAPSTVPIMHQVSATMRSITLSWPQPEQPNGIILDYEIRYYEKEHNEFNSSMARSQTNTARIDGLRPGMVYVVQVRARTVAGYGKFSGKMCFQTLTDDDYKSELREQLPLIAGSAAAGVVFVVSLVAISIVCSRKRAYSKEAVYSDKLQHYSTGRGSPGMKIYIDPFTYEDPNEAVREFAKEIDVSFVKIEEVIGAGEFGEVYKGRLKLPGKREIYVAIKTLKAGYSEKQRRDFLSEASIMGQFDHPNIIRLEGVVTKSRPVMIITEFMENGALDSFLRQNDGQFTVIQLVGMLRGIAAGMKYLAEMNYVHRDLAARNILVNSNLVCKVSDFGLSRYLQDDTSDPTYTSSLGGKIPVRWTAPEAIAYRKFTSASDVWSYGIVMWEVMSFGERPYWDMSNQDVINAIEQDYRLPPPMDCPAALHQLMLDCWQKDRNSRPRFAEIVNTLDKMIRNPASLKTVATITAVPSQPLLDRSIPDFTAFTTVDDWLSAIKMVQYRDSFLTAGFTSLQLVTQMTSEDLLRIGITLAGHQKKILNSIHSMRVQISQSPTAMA
The conditions noted are these: at 10 µM.

For test [2], the target named is T2, Ephrin type-B receptor 2 (Homo sapiens) (UniProt P29323).
T2 sequence (whole entry): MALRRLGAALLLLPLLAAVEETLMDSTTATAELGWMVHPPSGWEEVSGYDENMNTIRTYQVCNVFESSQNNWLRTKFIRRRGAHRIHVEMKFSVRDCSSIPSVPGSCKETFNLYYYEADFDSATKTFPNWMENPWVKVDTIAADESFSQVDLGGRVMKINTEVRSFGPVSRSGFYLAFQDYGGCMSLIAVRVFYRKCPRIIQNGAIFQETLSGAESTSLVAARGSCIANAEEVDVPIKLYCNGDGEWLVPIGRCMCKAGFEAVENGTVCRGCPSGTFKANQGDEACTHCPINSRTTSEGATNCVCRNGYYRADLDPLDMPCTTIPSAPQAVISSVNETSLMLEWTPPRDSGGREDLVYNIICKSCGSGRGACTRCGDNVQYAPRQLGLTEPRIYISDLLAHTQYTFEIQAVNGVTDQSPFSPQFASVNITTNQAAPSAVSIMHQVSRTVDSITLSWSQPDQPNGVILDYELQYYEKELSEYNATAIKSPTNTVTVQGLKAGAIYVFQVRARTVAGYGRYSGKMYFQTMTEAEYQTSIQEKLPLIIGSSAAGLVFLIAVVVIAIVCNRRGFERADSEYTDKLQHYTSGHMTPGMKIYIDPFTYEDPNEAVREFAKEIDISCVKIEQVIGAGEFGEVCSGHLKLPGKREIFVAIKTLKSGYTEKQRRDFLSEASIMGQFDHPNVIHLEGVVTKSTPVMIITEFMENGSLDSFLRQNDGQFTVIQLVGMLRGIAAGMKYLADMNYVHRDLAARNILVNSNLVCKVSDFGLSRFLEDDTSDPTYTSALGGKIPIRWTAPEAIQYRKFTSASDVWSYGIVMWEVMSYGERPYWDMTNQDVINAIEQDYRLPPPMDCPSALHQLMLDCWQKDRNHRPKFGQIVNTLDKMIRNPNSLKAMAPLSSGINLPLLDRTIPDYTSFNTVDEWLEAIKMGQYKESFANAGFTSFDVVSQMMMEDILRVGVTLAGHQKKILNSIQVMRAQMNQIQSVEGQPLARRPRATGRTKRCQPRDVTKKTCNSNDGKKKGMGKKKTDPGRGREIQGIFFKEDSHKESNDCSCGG
The conditions noted are these: at 1 µM.

Test [3] addresses T2, Ephrin type-B receptor 2 (Homo sapiens). The conditions noted are these: at 10 µM.
For test [4], the target named is T3, Ephrin type-B receptor 3 (Homo sapiens) (UniProt P54753).
T3 sequence (whole entry): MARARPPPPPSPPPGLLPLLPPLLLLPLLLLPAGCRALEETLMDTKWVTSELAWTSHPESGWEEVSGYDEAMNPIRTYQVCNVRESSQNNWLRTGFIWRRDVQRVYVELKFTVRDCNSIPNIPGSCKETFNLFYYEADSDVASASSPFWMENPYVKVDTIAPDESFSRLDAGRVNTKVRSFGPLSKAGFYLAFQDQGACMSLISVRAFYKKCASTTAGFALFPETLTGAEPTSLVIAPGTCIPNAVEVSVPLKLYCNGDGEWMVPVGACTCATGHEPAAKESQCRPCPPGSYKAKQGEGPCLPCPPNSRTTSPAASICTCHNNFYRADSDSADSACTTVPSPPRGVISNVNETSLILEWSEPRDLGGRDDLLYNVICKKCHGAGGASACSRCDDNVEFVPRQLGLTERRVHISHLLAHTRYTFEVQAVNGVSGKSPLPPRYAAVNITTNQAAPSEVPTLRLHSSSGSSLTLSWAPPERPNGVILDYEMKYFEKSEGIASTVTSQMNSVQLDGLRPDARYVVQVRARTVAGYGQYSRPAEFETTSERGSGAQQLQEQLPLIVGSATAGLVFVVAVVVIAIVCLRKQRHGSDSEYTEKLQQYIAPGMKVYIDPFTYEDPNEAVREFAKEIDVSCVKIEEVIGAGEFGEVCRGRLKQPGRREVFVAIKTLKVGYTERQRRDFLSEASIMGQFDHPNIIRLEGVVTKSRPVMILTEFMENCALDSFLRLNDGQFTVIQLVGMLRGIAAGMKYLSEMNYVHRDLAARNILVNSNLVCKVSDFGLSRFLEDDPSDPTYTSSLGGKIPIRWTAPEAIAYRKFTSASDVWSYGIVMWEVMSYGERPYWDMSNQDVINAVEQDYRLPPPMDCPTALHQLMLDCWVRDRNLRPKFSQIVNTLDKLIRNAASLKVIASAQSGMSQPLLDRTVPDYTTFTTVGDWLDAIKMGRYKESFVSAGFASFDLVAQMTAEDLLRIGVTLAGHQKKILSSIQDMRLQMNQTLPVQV
To be noted: at 1 µM.

The target of test [5] is T3, Ephrin type-B receptor 3 (Homo sapiens). The conditions noted are these: at 10 µM.
Test [6] deals with T4, Ephrin type-B receptor 4 (Homo sapiens) (UniProt P54760).
T4 sequence (whole entry): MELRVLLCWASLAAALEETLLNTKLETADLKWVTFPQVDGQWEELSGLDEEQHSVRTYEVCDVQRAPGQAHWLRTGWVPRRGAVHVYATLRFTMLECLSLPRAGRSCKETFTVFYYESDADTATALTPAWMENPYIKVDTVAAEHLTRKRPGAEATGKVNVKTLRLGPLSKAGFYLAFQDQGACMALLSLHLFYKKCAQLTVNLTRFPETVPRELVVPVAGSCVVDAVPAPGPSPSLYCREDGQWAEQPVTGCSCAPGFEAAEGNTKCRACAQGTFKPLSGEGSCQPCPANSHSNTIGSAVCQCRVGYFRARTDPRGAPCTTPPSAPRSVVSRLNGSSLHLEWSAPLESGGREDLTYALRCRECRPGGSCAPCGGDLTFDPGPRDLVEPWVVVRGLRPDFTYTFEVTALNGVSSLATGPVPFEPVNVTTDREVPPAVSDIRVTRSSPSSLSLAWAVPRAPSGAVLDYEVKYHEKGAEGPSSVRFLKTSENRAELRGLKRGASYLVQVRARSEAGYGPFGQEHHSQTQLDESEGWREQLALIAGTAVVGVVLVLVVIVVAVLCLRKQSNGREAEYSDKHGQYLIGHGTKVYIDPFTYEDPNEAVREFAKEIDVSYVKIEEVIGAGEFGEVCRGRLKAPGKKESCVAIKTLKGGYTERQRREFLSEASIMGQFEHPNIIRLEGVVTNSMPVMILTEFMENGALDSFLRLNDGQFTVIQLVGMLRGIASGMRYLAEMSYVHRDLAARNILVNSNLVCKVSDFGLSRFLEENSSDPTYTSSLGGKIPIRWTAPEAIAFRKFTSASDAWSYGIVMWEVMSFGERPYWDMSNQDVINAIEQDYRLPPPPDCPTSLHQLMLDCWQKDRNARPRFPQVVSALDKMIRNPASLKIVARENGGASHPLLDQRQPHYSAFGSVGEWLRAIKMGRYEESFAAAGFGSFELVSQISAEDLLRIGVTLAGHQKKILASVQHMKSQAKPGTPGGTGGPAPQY
To be noted: at 1 µM.

The target in test [7] is T4, Ephrin type-B receptor 4 (Homo sapiens). To be noted: at 10 µM.
For test [8], the target named is Receptor tyrosine-protein kinase erbB-4 (Homo sapiens) (UniProt Q15303). To be noted: at 1 µM.
The target is the same in test [9]. To be noted: at 10 µM.
The target of test [10] is Focal adhesion kinase 1 (Homo sapiens) (UniProt Q05397). To be noted: at 1 µM.

Molecules are shown by their SMILES.

Chain of Receptor tyrosine-protein kinase erbB-4 (Homo sapiens) (Q15303 whole entry): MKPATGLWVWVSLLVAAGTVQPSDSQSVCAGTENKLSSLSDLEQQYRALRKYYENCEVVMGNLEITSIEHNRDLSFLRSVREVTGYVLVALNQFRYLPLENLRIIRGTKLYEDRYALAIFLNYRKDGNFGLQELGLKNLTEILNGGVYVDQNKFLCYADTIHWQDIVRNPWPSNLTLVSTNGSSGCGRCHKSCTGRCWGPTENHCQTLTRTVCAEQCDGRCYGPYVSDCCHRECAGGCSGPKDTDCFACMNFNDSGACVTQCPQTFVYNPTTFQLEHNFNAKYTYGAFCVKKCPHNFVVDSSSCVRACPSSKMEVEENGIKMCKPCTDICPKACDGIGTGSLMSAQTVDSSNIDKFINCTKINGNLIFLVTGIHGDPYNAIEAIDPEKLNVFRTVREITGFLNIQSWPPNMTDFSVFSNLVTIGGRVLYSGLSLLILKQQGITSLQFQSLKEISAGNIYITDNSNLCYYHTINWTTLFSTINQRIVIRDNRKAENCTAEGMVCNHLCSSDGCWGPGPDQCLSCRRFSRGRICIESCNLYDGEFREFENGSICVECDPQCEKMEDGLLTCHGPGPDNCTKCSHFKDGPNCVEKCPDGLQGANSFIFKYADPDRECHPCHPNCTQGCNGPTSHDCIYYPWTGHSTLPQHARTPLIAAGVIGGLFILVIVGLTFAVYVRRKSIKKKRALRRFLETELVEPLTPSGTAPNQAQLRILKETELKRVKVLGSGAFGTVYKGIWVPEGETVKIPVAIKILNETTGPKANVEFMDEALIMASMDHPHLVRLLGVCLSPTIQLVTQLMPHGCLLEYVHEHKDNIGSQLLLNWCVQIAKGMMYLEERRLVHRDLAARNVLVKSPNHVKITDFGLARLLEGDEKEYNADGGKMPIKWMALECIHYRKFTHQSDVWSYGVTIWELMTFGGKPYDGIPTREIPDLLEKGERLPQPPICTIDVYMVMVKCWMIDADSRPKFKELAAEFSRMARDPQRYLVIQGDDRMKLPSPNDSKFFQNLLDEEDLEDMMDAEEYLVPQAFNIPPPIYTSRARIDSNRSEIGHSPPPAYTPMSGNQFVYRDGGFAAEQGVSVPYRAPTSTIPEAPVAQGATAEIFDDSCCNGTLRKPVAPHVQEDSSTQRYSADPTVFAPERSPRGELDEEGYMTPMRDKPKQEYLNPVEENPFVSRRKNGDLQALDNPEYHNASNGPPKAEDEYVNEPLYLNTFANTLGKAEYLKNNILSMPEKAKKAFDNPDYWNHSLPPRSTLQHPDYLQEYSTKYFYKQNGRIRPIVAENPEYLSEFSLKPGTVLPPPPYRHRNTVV
Chain of Focal adhesion kinase 1 (Homo sapiens) (Q05397 2-1052 limits assumed): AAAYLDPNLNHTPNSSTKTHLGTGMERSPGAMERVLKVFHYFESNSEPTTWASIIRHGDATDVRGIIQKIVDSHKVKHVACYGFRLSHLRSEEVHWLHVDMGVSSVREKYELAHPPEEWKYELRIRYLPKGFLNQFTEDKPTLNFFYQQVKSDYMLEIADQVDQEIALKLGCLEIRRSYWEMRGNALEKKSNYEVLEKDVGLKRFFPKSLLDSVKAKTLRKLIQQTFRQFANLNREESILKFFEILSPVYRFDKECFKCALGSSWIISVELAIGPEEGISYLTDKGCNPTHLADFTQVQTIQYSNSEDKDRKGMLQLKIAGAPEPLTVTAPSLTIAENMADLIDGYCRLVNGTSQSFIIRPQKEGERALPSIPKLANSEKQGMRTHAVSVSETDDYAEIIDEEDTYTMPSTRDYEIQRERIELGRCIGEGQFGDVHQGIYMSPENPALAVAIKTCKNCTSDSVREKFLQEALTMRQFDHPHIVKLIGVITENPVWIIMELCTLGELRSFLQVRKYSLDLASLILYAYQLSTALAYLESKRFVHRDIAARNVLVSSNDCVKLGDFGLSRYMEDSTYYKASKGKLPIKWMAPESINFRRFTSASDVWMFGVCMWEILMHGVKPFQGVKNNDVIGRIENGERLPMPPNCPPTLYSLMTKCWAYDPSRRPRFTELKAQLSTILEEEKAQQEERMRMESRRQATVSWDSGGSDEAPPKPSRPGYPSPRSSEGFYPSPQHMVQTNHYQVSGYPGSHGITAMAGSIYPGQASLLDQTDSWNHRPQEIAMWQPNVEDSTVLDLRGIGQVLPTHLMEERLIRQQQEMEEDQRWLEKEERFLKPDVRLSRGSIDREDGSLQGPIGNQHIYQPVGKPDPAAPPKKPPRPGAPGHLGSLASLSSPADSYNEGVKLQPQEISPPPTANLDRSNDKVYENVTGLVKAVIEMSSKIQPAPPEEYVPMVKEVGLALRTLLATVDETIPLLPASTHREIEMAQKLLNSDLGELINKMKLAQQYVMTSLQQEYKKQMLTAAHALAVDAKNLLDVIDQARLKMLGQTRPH

Regarding `O=C(Nc1cccc(Nc2cc(Nc3cccc(C(F)(F)F)c3)ncn2)c1)C1CC1`, the residual activity was 69% in test [1]; 101% in [2]; 99% in [3]; 90% (inactive) in test [4]; 100% in test [5]; 97% in [6]. Besides, the residual activity in [7] was 82%; in test [8], 71%; in test [9] it was 88%; in test [10], 130%.
